In PubChem BioAssay AID463095 (Sanford-Burnham Center for Chemical Genomics, 2010):
The other results are listed elsewhere or left out. Calls of active or inactive are those of the source.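 The calls were made as follows: active = proliferation increase above 40% at any of the four tested concentrations; inactive = the rest.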

Assay: inducers of beta-cell proliferation in MIN6, confirmation, MIN6 cells, mouse (AID 463095)
Conditions: ATPlite luminescence, 48 h; series mostly up to 50 µM

| Structure (SMILES) | outcome |
| --- | --- |
| O=C(N/N=C/c1c(O)n(Cc2ccccc2)c(=O)[nH]c1=O)c1ccccc1 | inactive |
| COC(=O)COc1cc(C)cc2oc(=O)c3c(c12)CCCC3 | inactive |
| c1cc2c(cc1CCNC1CCCCCC1)OCO2 | inactive |
